Assay results reported in PubChem BioAssay (EPA / NIEHS).
Calls of active or inactive are those of the source. Rule for the calls: active = hit-call score of the fitted dose curve at least 0.9, where 1 is the maximum; inactive = score below 0.9.

Columns and labels:
[1] = BSK_hDFCGF_SRB: Viability Assessment in the BioMAP Diversity Plus: hDFCGF Assay (AID 2283061); details: primary human foreskin fibroblasts;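 note: cells exposed to compound for 24 h before the read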
Outline: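 SRB-based viability read on primary human skin fibroblasts at 24 h: TCA fixation, 0.1% dye, 560 nm. Gain or loss of signal is fitted against the DMSO negative control.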

[2] = read-out: TIMP metallopeptidase inhibitor 1 (TIMP1), TIMP1 (gene 7076); assay: BSK_hDFCGF_TIMP1: BioMAP Diversity Plus: hDFCGF Assay for TIMP metallopeptidase inhibitor 1 (TIMP1) Biomarker Activity (AID 2283062); details: primary human foreskin fibroblasts; actives raise or lower the signal
Outline: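 Bidirectional curve fitting against DMSO baseline yielded this endpoint, based on ELISA detection of TIMP-1 in primary human foreskin fibroblasts exposed to compound for 24 h.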

[3] = read-out: Monokine induced gamma interferon (MIG), CXCL9 (gene 4283); assay: BSK_hDFCGF_MIG: BioMAP Diversity Plus: hDFCGF Assay for Monokine induced gamma interferon (MIG) Biomarker Activity (AID 2283063); details: primary human foreskin fibroblasts; actives raise or lower the signal
Outline: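 Endpoint derived by bidirectional fitting relative to DMSO; MIG quantified via ELISA in primary human foreskin fibroblasts harvested 24 h after dosing.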

[4] = read-out: Matrix Metallopeptidase 1 (MMP1), MMP1 (gene 4312); assay: BSK_hDFCGF_MMP1: BioMAP Diversity Plus: hDFCGF Assay for Matrix Metallopeptidase 1 (MMP1) Biomarker Activity (AID 2283064); details: primary human foreskin fibroblasts; actives raise or lower the signal
Outline: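 Primary human foreskin fibroblasts exposed to chemicals for 24 h; MMP1 measured by ELISA. Cytotoxicity tracked by SRB staining in parallel cultures; bidirectional fit relative to DMSO.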

[5] = read-out: Vascular cell adhesion molecule 1 (VCAM1), VCAM1 (gene 7412); assay: BSK_hDFCGF_VCAM1: BioMAP Diversity Plus: hDFCGF Assay for Vascular cell adhesion molecule 1 (VCAM1) Biomarker Activity (AID 2283065); details: primary human foreskin fibroblasts; actives raise or lower the signal;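 for AC50: VCAM-1 protein level quantified by ELISA after 24 h chemical exposure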
Outline: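 Measured after 24 h chemical treatment of primary human skin fibroblasts, VCAM-1 was detected by ELISA and concentration-response analysed in both directions versus DMSO vehicle.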

[6] = read-out: Plasminogen activator inhibitor-1 (PAI1), SERPINE1 (gene 5054); assay: BSK_hDFCGF_PAI1: BioMAP Diversity Plus: hDFCGF Assay for Plasminogen activator inhibitor-1 (PAI1) Biomarker Activity (AID 2283066); details: primary human foreskin fibroblasts; actives raise or lower the signal
Outline: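 PAI-1 levels, determined by ELISA, served as the endpoint in human foreskin fibroblast cultures exposed to compound for 24 h, with DMSO as baseline.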

[7] = read-out: Intercellular Adhesion Molecule 1 (ICAM1), ICAM1 (gene 3383); assay: BSK_KF3CT_ICAM1: BioMAP Diversity Plus: KF3CT Assay for Intercellular Adhesion Molecule 1 (ICAM1) Biomarker Activity (AID 2283067); details: primary human keratinocytes with fibroblasts; actives raise or lower the signal
Outline: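 Bidirectional curve fitting against a DMSO baseline was applied to ICAM-1 ELISA signal from primary human skin co-cultures harvested 24 h after treatment, with SRB staining of parallel wells for overt cytotoxicity.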

[8] = read-out: Interferon-gamma inducible Protein 10 (IP10), CXCL10 (gene 3627); assay: BSK_KF3CT_IP10: BioMAP Diversity Plus: KF3CT Assay for Interferon-gamma inducible Protein 10 (IP10) Biomarker Activity (AID 2283068); details: primary human keratinocytes with fibroblasts; actives raise or lower the signal
Outline: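 In a primary skin co-culture of keratinocytes and fibroblasts, IP-10 is quantified by ELISA at 24 h after dosing. SRB staining of parallel wells monitors overt toxicity. Curves are fitted both directions against DMSO.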

[9] = BSK_KF3CT_SRB: Viability Assessment in the BioMAP Diversity Plus: KF3CT Assay (AID 2283069); details: primary human keratinocytes with fibroblasts;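 note: total protein by sulforhodamine B staining as a cytotoxicity measure; read 24 h after compound addition; fitted for both signal gain and loss against DMSO baseline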
Outline: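 Human keratinocyte and foreskin fibroblast co-culture exposed to chemical for 24 h. Total protein measured in parallel cultures by 0.1% sulforhodamine B staining after 10% TCA fixation, read at 560 nm; bidirectional fit relative to DMSO.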

[10] = read-out: Interleukin-1 alpha (IL1a), IL1A (gene 3552); assay: BSK_KF3CT_IL1a: BioMAP Diversity Plus: KF3CT Assay for Interleukin-1 alpha (IL1a) Biomarker Activity (AID 2283070); details: primary human keratinocytes with fibroblasts; actives raise or lower the signal
Outline: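 Primary human keratinocyte plus foreskin fibroblast co-culture, dosed and measured at 24 h in 96-well plates. IL-1a level quantified by ELISA; bidirectional fit relative to DMSO.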

[11] = read-out: TIMP metallopeptidase inhibitor 2 (TIMP2), TIMP2 (gene 7077); assay: BSK_KF3CT_TIMP2: BioMAP Diversity Plus: KF3CT Assay for TIMP metallopeptidase inhibitor 2 (TIMP2) Biomarker Activity (AID 2283071); details: primary human keratinocytes with fibroblasts; actives raise or lower the signal
Outline: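 Keratinocyte–fibroblast co-culture, 24 h exposure; TIMP-2 ELISA, DMSO-normalised bidirectional fit. Parallel SRB (0.1%, TCA-fixed, 560 nm) total-protein staining gauges cytotoxicity.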

[12] = read-out: C-C motif chemokine 2 (Homo sapiens) (UniProt P13500); assay: BSK_KF3CT_MCP1: BioMAP Diversity Plus: KF3CT Assay for Monocyte Chemoattractant Protein 1 (MCP1/CCL2) Biomarker Activity (AID 2283073); details: primary human keratinocytes with fibroblasts; actives raise or lower the signal
Outline: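 Biomarker MCP-1 is measured by ELISA in primary human keratinocytes co-cultured with foreskin fibroblasts, 24 h after chemical treatment; DMSO serves as the negative control and activity baseline.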

[13] = read-out: Matrix Metallopeptidase 9 (MMP9), MMP9 (gene 4318); assay: BSK_KF3CT_MMP9: BioMAP Diversity Plus: KF3CT Assay for Matrix Metallopeptidase 9 (MMP9) Biomarker Activity (AID 2283074); details: primary human keratinocytes with fibroblasts; actives raise or lower the signal;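 for AC50: MMP9 protein level quantified by ELISA in the co-culture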
Outline: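 Human keratinocyte and foreskin fibroblast co-culture exposed to chemicals for 24 h; MMP9 biomarker measured by ELISA, bidirectional fitting relative to DMSO; cytotoxicity tracked by SRB total protein staining in parallel cultures.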

[14] = read-out: urokinase plasminogen activator (uPA), PLAU (gene 5328); assay: BSK_KF3CT_uPA: BioMAP Diversity Plus: KF3CT Assay for urokinase plasminogen activator (uPA) Biomarker Activity (AID 2283075); details: primary human keratinocytes with fibroblasts; actives raise or lower the signal
Outline: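 Primary human keratinocyte/foreskin fibroblast co-culture exposed to chemical; uPA measured by ELISA at 24 h. Bidirectional fit versus DMSO, with parallel SRB total-protein staining for cytotoxicity.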

[15] = read-out: CD40, CD40 (gene 958); assay: BSK_LPS_CD40: BioMAP Diversity Plus: LPS Assay for CD40 Biomarker Activity (AID 2283076); details: primary human HUVEC with PBMC; actives raise or lower the signal
Outline: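 Using a multiplexed primary human co-culture (umbilical vein endothelium plus PBMC), CD40 was read by ELISA 24 h after dosing, with cytotoxicity tracked by sulforhodamine B staining of parallel cultures and activity fitted bidirectionally versus DMSO.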

[16] = read-out: E-selectin (Homo sapiens) (UniProt P16581); assay: BSK_LPS_Eselectin: BioMAP Diversity Plus: LPS Assay for Eselectin Biomarker Activity (AID 2283077); details: primary human HUVEC with PBMC; actives raise or lower the signal
Outline: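 Dose chemical onto LPS-driven HUVEC/PBMC co-culture; after 24 h, run ELISA for E-selectin; fit up- and down-going responses relative to DMSO control.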

[17] = read-out: Interleukin-8 (IL8), CXCL8 (gene 3576); assay: BSK_LPS_IL8: BioMAP Diversity Plus: LPS Assay for Interleukin-8 (IL8) Biomarker Activity (AID 2283078); details: primary human HUVEC with PBMC; actives raise or lower the signal
Outline: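 In this LPS system, chemical-treated human umbilical vein endothelium/PBMC co-cultures were harvested at 24 h for IL-8 ELISA.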

[18] = BSK_LPS_SRB: Viability Assessment in the BioMAP Diversity Plus: LPS Assay (AID 2283079); details: primary human HUVEC with PBMC;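 note: total protein by sulforhodamine B absorbance as a cytotoxicity measure; measured one day after compound addition; fitted in both directions against DMSO so loss or gain of signal counts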
Outline: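 Cytotoxicity endpoint in human endothelial–PBMC co-culture: 24 h exposure, then SRB (0.1%) staining, 560 nm read.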

[19] = read-out: Interleukin-1 alpha (IL1a), IL1A (gene 3552); assay: BSK_LPS_IL1a: BioMAP Diversity Plus: LPS Assay for Interleukin-1 alpha (IL1a) Biomarker Activity (AID 2283080); details: primary human HUVEC with PBMC; actives raise or lower the signal
Outline: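 Primary human HUVEC and PBMC co-culture stimulated with LPS is dosed and harvested at 24 h. Both increases and decreases in ELISA-measured IL-1a are scored relative to DMSO.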

Measured: AC50

Chain of E-selectin (Homo sapiens) (P16581 whole entry, looked up): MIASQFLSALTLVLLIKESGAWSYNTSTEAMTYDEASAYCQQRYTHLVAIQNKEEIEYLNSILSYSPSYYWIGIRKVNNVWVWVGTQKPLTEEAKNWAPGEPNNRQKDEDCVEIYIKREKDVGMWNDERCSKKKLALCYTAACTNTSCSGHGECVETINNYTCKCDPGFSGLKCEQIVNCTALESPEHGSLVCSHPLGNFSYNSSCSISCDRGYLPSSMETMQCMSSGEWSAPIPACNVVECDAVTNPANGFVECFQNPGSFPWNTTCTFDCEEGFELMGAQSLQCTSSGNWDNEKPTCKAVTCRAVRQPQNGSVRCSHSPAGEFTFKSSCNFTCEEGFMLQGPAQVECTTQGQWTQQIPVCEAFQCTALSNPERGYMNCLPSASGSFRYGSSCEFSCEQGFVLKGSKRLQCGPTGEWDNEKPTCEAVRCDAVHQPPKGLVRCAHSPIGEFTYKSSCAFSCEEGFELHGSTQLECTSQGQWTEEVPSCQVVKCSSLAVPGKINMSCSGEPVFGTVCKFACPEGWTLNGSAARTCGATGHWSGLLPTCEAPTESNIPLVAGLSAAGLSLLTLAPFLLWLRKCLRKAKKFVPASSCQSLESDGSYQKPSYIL

CCCCCCCC(=O)O
inactive: [1] | [2] | [3] | [4] | [5] | [6] | [7] | [8] | [9] | [10] | [11] | [12] | [13] | [14] | [15] | [16] | [17] | [18] | [19]

Nc1cccc2c(N)cccc12
inactive: [1] | [2] | [4] | [6] | [7] | [8] | [9] | [10] | [11] | [12] | [13] | [14] | [15] | [16] | [17] | [18] | [19]
active: [3] 16.3 µM | [5] 6.83 µM

c1ccc2c(c1)Cc1ccccc1-2
inactive: [1] | [2] | [3] | [4] | [5] | [6] | [7] | [8] | [9] | [10] | [11] | [12] | [13] | [14] | [15] | [16] | [17] | [18] | [19]

CCCCCCCCCCCCCC[N+](C)(C)C
active: [1] 5.22 µM | [2] 5.39 µM | [3] 7.37 µM | [4] 9.7 µM | [5] 4.06 µM | [6] 2.85 µM | [7] 12.8 µM | [8] 4.81 µM | [9] 5.24 µM | [10] 3.96 µM | [11] 5.45 µM | [12] 8.89 µM | [13] 3.52 µM | [14] 4.33 µM | [15] 4.57 µM | [16] 10 µM | [17] 10.9 µM | [18] 5.37 µM | [19] 1.76 µM

C#C[C@]1(O)CC[C@H]2[C@@H]3CCC4=CC(=O)CC[C@@H]4[C@H]3CC[C@@]21C
active: [16] 6.29 µM | [17] 4.87 µM | [18] 5.96 µM
inactive: [1] | [2] | [3] | [4] | [5] | [6] | [7] | [8] | [9] | [10] | [11] | [12] | [13] | [14] | [15] | [19]

COc1ccc([N+](=O)[O-])cc1N
inactive: [1] | [2] | [3] | [4] | [5] | [6] | [7] | [8] | [9] | [10] | [11] | [12] | [13] | [14] | [15] | [16] | [17] | [18] | [19]

CCCCCCCCCCCCc1ccccc1S(=O)(=O)O
active: [1] 6.52 µM | [2] 11.9 µM | [3] 11.7 µM | [4] 7.55 µM | [5] 11.6 µM | [6] 6.87 µM | [7] 31.5 µM | [8] 13 µM | [9] 12.8 µM | [10] 29.9 µM | [11] 13.3 µM | [12] 24.3 µM | [13] 12 µM | [14] 28 µM
inactive: [15] | [16] | [17] | [18] | [19]

O=C(O)c1ccccc1C(c1ccc(O)cc1)c1ccc(O)cc1
inactive: [1] | [2] | [3] | [4] | [5] | [6] | [7] | [8] | [9] | [10] | [11] | [12] | [13] | [14] | [15] | [16] | [17] | [18] | [19]

N#C[C@@H]1CC(F)(F)CN1C(=O)CNC1CC2CCC(C1)N2c1ncccn1 (some centres undefined)
active: [15] 4.2 µM
inactive: [1] | [2] | [3] | [4] | [5] | [6] | [7] | [8] | [9] | [10] | [11] | [12] | [13] | [14] | [16] | [17] | [18] | [19]

CCC(C)(C)C1CCC(O)CC1 (centres undefined)
active: [8] 32.8 µM
inactive: [1] | [2] | [3] | [4] | [5] | [6] | [7] | [9] | [10] | [11] | [12] | [13] | [14] | [15] | [16] | [17] | [18] | [19]

CN1CCC[C@H]1c1cccnc1
inactive: [1] | [2] | [3] | [4] | [5] | [6] | [7] | [8] | [9] | [10] | [11] | [12] | [13] | [14] | [15] | [16] | [17] | [18] | [19]
